# Sampled rows, rich in hits. Any-hit rate of the full collection: about 18%.
# TDP1 block = qHTS Assay for Inhibitors of Tyrosyl-DNA Phosphodiesterase (TDP1) | Tyrosyl-DNA phosphodiesterase 1 (Homo sapiens), Q9NUW8 | recombinant TDP1, AlphaScreen DNA substrate cleavage | Potency, µM (titrated, usually from 130 µM), without a hit: at the highest dose activity change, negative = inhibition, hits mostly inhibitors | 350,000 compounds, 0.28% hits | AID 485290, 2010; also: potency is read from the fitted curve at half-maximal effect; % is scaled to controls: 0 for no effect and ±100 for the full control effect; nearly all actives have a fitted effect of over 40% in size
# Target sequence (Q9NUW8 whole entry, looked up): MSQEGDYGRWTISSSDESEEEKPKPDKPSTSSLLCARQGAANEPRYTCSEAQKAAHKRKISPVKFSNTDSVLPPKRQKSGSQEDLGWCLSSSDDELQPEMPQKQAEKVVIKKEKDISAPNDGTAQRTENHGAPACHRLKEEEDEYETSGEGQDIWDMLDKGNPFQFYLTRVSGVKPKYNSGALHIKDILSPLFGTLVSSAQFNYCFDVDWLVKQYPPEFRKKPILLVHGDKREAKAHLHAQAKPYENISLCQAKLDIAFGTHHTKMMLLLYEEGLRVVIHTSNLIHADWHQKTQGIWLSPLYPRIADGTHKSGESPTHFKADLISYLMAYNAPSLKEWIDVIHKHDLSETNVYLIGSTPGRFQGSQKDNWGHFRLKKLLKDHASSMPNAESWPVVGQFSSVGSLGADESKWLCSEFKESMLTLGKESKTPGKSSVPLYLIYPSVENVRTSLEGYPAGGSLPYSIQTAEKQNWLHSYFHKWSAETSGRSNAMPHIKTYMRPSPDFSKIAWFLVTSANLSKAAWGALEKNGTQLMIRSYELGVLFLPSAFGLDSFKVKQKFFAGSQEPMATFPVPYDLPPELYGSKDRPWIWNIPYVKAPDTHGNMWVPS
#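 Compounds were preincubated with Tdp1 (1 nM final) for 15 min at room temperature before substrate (15 nM final) started a 5 min reaction; beads (10 ug/ml final) were then added for 10 min before AlphaScreen detection.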
# TGFb inhibitor = qHTS for Inhibitors of TGF-b | HepG2 CAGA-GFP TGF-b/SMAD3 reporter, GFP fluorescence, 18 h; TGF-beta stimulated, 500 pg/mL final | Potency, µM (top dose mostly 46.1 µM), for the others: top-dose activity, negative = inhibition, hits mostly inhibitors | 410,000 compounds, 1.2% hits | AID 588855, 2011; also: potency is read from the fitted curve at half-maximal effect; % is scaled to controls: 0 for no effect and ±100 for the full control effect; nearly all actives have a fitted effect of over 65% in size
#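 HEPG2 CAGA-GFP, 1000 cells/well; 2 h settle, 37 C; cpd via pin tool; TGF-b 500 pg/mL final; 18 h, 37 C; GFP imaging ex488/em500-530; %Activity normalised to -TGF-b and +DMSO controls; CRC fit, curve class.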
# HepG2 tox = qHTS for Inhibitors of TGF-b: Cytotox Counterscreen; HepG2 CAGA-GFP viability, ATP luminescence, 18 h; 410,000 compounds, 0.76% hits; Potency, µM (series often up to 46.1 µM), for the others: top-dose activity change, negative = cytotoxicity, hits mostly cytotoxic; also: potency is read from the fitted curve at half-maximal effect
#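 HepG2 CAGA-GFP cells (1000/well, DMEM with 1% FBS) received compound, then TGF-beta at 500 pg/mL final, and were incubated 18 hours at 37 degrees C. Viability was read by CellTiter-Glo luminescence. Media-only wells were set as complete cell-killing and DMSO as no toxicity.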
# DT40 TDP1 no CPT = qHTS for Inhibitors of human tyrosyl-DNA phosphodiesterase 1 (TDP1): qHTS in cells in absence of CPT; DT40 Tdp1-/- hTDP1 cells, no CPT, ATP luminescence, 48 h; Potency, µM (series often up to 46.2 µM), for the others: at the highest dose activity change, negative = growth inhibition, actives largely listed as inhibitors; 420,000 compounds, 15% hits; AID 686978, 2013; also: potency is read from the fitted curve at half-maximal effect; % is scaled to controls: 0 for no effect and ±100 for the full control effect; nearly all actives have a fitted effect of over 55% in size
#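 A cellular qHTS used chicken DT40 cells lacking endogenous Tdp1 but carrying stably transfected human TDP1. Compounds were applied without camptothecin, and cell growth kinetics were judged by ATP-dependent luminescence after ≥48 hr.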
# IL1B secr inh = qHTS for Inhibitors of Inflammasome Signaling: IL-1-beta AlphaLISA Primary Screen. THP-1 LPS/ATP IL-1B secretion, AlphaLISA, 16 h; active compounds read low. activity change, % at 57.5 µM. 360,000 compounds, 4.7% hits. AID 743279, 2014; in the data active = activity change below about -50%; inconclusive = mostly about -30% to -49%; also: % is scaled to controls: 0 for no effect and ±100 for the full control effect
#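 Secreted IL-1B measured by AlphaLISA bead assay after 16 h compound exposure of THP-1 cells; compounds (final up to 57.5 uM) added 1 h before LPS (250 ng/mL) and ATP (1.25 mM) stimulation; lower signal means less secretion.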
# DT40 TDP1 CPT = qHTS for Inhibitors of human tyrosyl-DNA phosphodiesterase 1 (TDP1): qHTS in cells in presence of CPT; 420,000 compounds, 12% hits; chicken DT40 Tdp1-/-;hTDP1 cells + 20 nM CPT, ATP luminescence, 48 h; Potency, µM (top dose mostly 46.2 µM), for the others: top-dose activity change, negative = growth inhibition, most hits filed as inhibitors; also: potency is read from the fitted curve at half-maximal effect; % is scaled to controls: 0 for no effect and ±100 for the full control effect; nearly all actives have a fitted effect of over 55% in size
#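 Chicken DT40 Tdp1-/- cells stably complemented with human TDP1 were seeded at 400 cells/well in medium containing 20 nM camptothecin, exposed to pin-transferred compounds, and grown at 37 °C for at least 48 hr. Viability was read as ATP luminescence.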
# * = called active by the depositor; ? = inconclusive; nt = not tested or not shown; ! = not active in a repeat. Unless noted, calls follow the shape of the dose curve; as a rule, active = well fitted curve in the direction sought with a large enough effect; inconclusive = small, poorly fitted or top-dose-only effect, or another doubt; inactive = no such curve, though single readings can be large; an effect the other way counts as inactive or inconclusive.
SMILES,TDP1 block,TGFb inhibitor,HepG2 tox,DT40 TDP1 no CPT,IL1B secr inh,DT40 TDP1 CPT
C/C(=C\CNc1ncnc2nc[nH]c12)CO,7%,0%,-10%,-12%,-7,-18%
COc1cccc(NC(=S)Nc2cc(C)cc(C)n2)c1,1%,?,10%,-22%,nt,-1%
CC(=O)Nc1ccc(SCC(CC(C)C)N2CCN(CCc3ccccc3)CCC2=O)cc1 (stereo not drawn),7%,?,-6%,nt,nt,nt
CS(=O)(=O)c1ccc(-c2cc(NC=O)c3ncc(-c4ccc(F)cc4)n3c2)cc1,nt,-7%,-20%,23µM*,-14,23µM*
N[C@@H](CSS(=O)(=O)O)C(=O)O,40µM*!,nt,nt,1%,nt,7%
Cc1ccc(NC(=O)CC2Oc3ccc(C)cc3NC2=O)c(C)c1 (stereo not drawn),6%,1%,-22%,21µM*,9,?
COc1cc2c(cc1OC)CN(C(=O)c1ccc(S(=O)(=O)N(C)c3ccccc3)cc1)CC2,6%,-5%,1%,15µM*,2,?
Cn1c(NC(=O)C[n+]2cc(-c3ccccc3)n3c2CCC3)cc(=O)n(C)c1=O,3%,0%,16%,-9%,31,-11%
COc1ccc(-c2nn(-c3ccc(F)cc3F)c3c2cnc2ccc(F)cc23)cc1,6%,0%,8%,-15%,nt,-30%
NC(c1csc(Nc2ccccn2)n1)c1ccccc1Cl (stereo not drawn),nt,-18%,-27%,?,3,?
Cc1cc(N2CCCCC2)n2nc(C)c(-c3ccccc3)c2n1,5%,-10%,3%,?,-8,?
Cc1cc(C)n(Cc2ccccc2Cl)n1,-2%,11%,13%,-18%,0,9%
COC(=O)c1cc(=O)n(-c2ccccc2)c(=Nc2ccccc2)s1,4%,18µM*,-60%,23µM*,-58*,?
Cc1cc(C)c(NC(=O)CCCn2c(=O)oc3ccccc32)c(C)c1,0%,-1%,-8%,4%,8,-11%
NC(=S)NN=Cc1cc(-c2cccc(N)c2)ccn1,nt,-1%,0%,4.1µM*,134,3.7µM*
Cc1cccc(NC(=O)c2nc[nH]c2C(=O)NCc2ccccc2)c1,2%,?,-29%,?,-5,?
CCN(CC)c1ccc(NC(=O)c2sc3nc4c(cc3c2N)CN(C)CC4)cc1,7%,-21%,-7%,16µM*,nt,?
O=C(NCCc1ccccc1)C1CCCN1C(=O)Nc1cccc(Cl)c1 (stereo not drawn),nt,6%,4%,?,-9,?
CCCc1cc(=O)[nH]c(SCCCCN2C(=O)c3ccccc3C2=O)n1,8%,6%,2%,-20%,21,2%
O=C(COc1ccccc1)N=C1SC2CS(=O)(=O)CC2N1CCc1ccccc1 (stereo not drawn),7%,-4%,-14%,-6%,-13,-6%
COC(=O)c1cccc(NS(=O)(=O)c2ccc(OC)cc2)c1C,-2%,-3%,-2%,6.5µM*,33,5.2µM*
Cc1cc(OCC(=O)NCCN2CCOCC2)c2c(C)c(C)c(=O)oc2c1,0%,9%,2%,-3%,?,-3%
O=C(COc1ccccc1Cl)Nc1ccc(N2CCN(C(=O)c3ccccc3)CC2)cc1,5%,?,-28%,15µM*,-22,18µM*
